Among the data in ChEMBL document CHEMBL3433997, “St. Jude Leishmania screening dataset” (2016) are inhibition values, retold here.

The structures appear in SMILES notation.

The term inhibition denotes the relative decrease from the control value, in per cent.

Sequence of Solute carrier family 2, facilitated glucose transporter member 1 (Homo sapiens) (P11166 whole entry): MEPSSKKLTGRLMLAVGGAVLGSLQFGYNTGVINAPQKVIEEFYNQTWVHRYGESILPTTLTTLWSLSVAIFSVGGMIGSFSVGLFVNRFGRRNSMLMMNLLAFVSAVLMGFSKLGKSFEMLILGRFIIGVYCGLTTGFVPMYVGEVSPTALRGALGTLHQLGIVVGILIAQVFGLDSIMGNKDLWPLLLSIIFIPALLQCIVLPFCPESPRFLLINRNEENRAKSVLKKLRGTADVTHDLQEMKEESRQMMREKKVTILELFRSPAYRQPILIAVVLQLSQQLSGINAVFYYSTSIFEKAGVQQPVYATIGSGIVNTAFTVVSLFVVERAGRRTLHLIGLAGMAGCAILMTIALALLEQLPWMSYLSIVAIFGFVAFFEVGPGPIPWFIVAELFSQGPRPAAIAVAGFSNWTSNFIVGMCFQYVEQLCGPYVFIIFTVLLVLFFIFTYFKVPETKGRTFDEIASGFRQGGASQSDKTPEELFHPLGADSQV

The test addresses Solute carrier family 2, facilitated glucose transporter member 1 (Homo sapiens) (UniProt P11166). The test can be described thus: ST_JUDE_LEISH: Cytotoxicity at 2uM final concentration against transgenic Leishmania Mexicana promastigotes LmGLUT1 that are glucose transport deficient and complemented with the human glucose transporter GLUT1. Activity is measured by DNA content using SYBR green in vitro. Type of test: functional.
With `Nc1ccc(-c2nc3cc(Cc4ccc5[nH]c(-c6ccc(N)cc6)nc5c4)ccc3[nH]2)cc1`, the inhibition was determined as 0.06%.

Regarding `CCCC(C)NC(=O)[C@H](Cc1ccccc1)NC(=O)c1ccc(O)c(-c2ccc(OC)cc2)c1` (some centres undefined), the inhibition is 4.38%.

With `CC(=O)Nc1cccc(Nc2nccc(-c3c(-c4cccc(NC(=O)c5c(F)cccc5F)c4)nn4ncccc34)n2)c1`, the inhibition was 6.99%.

Regarding `COc1ccc2nccc([C@@H](O)CN3CCC(NCc4nc5c([N+](=O)[O-])cccc5[nH]4)CC3)c2c1`, the inhibition was found to be 2.43%.

As to `O=C(NCc1ccc(F)cc1)Nc1cccc(-c2ccc(-c3nc4cc(F)ccc4[nH]3)cc2)c1`, the inhibition is 6.43%.

Take `CC1(C)N=C(N)N=C(NOCc2ccc(Cl)c(Cl)c2)N1`: the inhibition was determined as 1.06%.

Turning to `CCn1c(Sc2ccc([N+](=O)[O-])c(C#N)c2)nnc1-c1ccc(Cl)cc1`, the inhibition stood at 9.05%.

`COc1ccc2ccccc2c1CCCCN1CCN(CC(c2ccc(F)cc2)N2CCN(C(C)C)CC2)CC1` (centres undefined): the inhibition turned out to be 17.9%.

For the compound `OCCNc1nc(Nc2cccc(O)c2)nc2ccccc12`, the inhibition stood at 4.65%.

Take `Oc1cccc(-c2nc(-c3ccccc3)c(-c3ccc4oc5ccc(-c6[nH]c(-c7cccc(O)c7)nc6-c6ccccc6)cc5c4c3)[nH]2)c1`: the inhibition turned out to be 3.36%.

On to `CCN(CC)C(=S)N/N=C1/C(=O)Nc2c(C)cccc21`, for which the inhibition stood at 6.57%.

Turning to `Cn1cnc2c(Nc3ccncc3)nc(-c3ccc4ccccc4c3)nc21`, the inhibition is -0.3%.

As for `Cc1nc2ccccc2n1C1CC2CCC(C1)N2CCCC1(c2ccccc2)CCN(C(=O)OCc2ccccc2)CC1` (centres undefined), the inhibition amounted to 3.25%.

On to `CN(c1ccc(NC(=O)Nc2cc(C(C)(C)C)on2)cc1)c1ccnc(NCCN2CCOCC2)n1`, for which the inhibition came out at 32.3%.
